Legend:
Assay in all cases: DAPPL (digital affinity profiling via proximity ligation, sequencing); 10 mM Tris-HCl pH 7.5, 50 mM NaCl, 1 mM DTT, 4% glycerol, room temperature, 30 min; GST-TFs on glutathione beads, 16-mer random dsDNA library, 0.1% formaldehyde crosslink after washing; high values mean tight binding
Details in all cases: protein: recombinant; tags: N-terminal GST; dsDNA, one strand shown
[1] = target: T1, FLI1 (Homo sapiens, UniProt Q01543 1-452)
T1 sequence: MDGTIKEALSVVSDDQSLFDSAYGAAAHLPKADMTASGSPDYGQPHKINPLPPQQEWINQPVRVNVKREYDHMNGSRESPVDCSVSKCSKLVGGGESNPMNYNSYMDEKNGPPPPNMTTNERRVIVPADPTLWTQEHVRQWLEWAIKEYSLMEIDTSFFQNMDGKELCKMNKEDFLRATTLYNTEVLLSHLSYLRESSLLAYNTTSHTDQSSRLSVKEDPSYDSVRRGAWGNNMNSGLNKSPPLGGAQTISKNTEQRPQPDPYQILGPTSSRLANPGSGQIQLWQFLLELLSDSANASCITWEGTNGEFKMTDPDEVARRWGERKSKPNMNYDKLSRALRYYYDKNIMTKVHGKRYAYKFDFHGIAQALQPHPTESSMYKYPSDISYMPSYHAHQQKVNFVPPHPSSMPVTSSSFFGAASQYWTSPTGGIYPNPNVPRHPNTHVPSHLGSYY
Outline: (§1)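 Each value of binding signal is a hexamer's read frequency for a factor divided by the same hexamer's frequency in the tag-only sample. Barcoded, bead-captured GST fusions of human transcription factors made in yeast were pooled with that sample and incubated with 200 nmole of a random double-stranded 16-mer DNA library in Tris/NaCl/DTT/glycerol buffer at room temperature for 30 min. Washing, 0.1% formaldehyde crosslinking, proximity ligation, PCR and Illumina NextSeq500 sequencing followed.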

[2] = target: T2, ELK1 (Homo sapiens, UniProt P19419 1-428)
T2 sequence: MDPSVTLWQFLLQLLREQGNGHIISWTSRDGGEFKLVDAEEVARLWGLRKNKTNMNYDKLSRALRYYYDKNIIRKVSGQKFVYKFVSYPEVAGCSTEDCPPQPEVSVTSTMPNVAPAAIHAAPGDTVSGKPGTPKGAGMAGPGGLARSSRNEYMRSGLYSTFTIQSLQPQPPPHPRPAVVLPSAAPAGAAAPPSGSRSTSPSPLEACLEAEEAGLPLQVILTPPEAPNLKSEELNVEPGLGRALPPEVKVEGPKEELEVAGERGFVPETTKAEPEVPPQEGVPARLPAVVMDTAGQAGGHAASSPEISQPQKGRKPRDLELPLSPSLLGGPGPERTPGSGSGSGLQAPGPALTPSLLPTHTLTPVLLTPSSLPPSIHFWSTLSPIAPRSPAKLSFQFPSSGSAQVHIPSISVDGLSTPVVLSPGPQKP
Outline: as §1

[3] = target: T3, GABPA (Homo sapiens, UniProt Q06546 1-454)
T3 sequence: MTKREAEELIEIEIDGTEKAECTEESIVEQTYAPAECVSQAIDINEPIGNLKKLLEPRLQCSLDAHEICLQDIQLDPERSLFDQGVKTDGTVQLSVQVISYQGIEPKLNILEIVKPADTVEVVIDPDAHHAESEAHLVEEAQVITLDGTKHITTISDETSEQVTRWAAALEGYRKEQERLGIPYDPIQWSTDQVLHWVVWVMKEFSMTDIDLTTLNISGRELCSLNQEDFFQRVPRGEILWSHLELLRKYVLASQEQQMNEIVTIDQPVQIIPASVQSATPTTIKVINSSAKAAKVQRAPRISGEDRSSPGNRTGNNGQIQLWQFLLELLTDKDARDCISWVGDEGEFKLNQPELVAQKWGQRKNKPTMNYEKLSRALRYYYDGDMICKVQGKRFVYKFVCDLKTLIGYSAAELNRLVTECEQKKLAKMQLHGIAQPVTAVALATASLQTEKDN
Outline: as §1

[4] = target: T4, ERG (Homo sapiens, UniProt P11308 1-479)
T4 sequence: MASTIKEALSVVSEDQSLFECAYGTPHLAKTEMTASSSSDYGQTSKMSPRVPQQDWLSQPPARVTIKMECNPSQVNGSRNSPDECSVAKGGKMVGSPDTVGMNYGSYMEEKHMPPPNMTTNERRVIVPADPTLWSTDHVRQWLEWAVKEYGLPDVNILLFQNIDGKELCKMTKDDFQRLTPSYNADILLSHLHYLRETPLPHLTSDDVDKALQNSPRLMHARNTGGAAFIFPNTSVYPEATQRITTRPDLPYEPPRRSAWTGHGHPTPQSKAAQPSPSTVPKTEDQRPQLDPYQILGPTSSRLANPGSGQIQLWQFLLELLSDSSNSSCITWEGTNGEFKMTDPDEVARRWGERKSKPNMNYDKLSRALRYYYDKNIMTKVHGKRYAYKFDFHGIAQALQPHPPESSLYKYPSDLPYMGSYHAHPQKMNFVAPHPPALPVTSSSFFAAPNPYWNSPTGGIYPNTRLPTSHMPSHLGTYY
Outline: as §1

[5] = target: ELF1 (Homo sapiens, UniProt P32519 1-619)
Outline: as §1

[6] = target: T5, EHF (Homo sapiens, UniProt Q9NZC4 1-300)
T5 sequence: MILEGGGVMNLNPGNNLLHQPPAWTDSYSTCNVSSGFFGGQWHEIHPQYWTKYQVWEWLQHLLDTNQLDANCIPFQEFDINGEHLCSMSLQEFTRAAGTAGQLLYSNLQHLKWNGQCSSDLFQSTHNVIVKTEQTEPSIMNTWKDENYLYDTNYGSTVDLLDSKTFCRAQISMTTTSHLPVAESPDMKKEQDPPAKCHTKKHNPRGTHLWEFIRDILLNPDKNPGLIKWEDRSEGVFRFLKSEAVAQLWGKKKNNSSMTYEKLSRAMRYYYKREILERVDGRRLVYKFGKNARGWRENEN
Outline: as §1

[7] = target: SPI1 (Homo sapiens, UniProt P17947 1-270)
Outline: as §1

[8] = target: SPIB (Homo sapiens, UniProt Q01892 1-262)
Outline: as §1

[9] = target: T6, ELK3 (Homo sapiens, UniProt P41970 1-407)
T6 sequence: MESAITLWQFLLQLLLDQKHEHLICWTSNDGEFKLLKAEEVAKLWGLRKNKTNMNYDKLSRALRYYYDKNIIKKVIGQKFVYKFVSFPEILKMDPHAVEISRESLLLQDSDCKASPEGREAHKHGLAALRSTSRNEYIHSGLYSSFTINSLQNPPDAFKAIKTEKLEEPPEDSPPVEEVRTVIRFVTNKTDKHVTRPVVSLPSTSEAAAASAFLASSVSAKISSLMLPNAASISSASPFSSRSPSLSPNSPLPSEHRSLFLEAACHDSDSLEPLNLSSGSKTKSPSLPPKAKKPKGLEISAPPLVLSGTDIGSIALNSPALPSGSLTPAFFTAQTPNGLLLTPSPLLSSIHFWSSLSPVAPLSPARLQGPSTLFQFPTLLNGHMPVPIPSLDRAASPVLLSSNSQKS
Outline: as §1

ELF1, sequence (P32519 whole entry): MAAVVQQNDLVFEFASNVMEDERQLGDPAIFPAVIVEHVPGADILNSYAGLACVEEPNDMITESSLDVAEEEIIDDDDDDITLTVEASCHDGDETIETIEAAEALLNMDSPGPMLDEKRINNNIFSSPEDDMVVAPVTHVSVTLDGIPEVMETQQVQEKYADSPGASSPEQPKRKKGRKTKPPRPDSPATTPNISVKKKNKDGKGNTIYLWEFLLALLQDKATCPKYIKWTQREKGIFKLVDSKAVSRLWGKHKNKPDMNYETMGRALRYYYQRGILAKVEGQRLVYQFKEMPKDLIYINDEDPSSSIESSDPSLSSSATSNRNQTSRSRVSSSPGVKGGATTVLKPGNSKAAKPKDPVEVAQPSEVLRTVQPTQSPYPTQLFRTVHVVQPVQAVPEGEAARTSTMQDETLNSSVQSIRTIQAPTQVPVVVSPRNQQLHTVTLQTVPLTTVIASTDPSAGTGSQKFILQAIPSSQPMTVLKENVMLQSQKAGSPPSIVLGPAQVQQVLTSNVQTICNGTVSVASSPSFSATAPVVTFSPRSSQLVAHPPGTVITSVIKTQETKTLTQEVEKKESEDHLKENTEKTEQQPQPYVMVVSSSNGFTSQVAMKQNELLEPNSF
SPIB, sequence (Q01892 whole entry): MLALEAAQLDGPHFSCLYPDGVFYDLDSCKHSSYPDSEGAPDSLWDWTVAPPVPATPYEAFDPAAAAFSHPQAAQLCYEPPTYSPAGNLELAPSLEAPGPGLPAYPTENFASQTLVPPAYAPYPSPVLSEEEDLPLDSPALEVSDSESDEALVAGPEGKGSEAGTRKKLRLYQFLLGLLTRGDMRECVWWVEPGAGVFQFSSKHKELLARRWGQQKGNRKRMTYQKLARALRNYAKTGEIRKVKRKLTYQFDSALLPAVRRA

| Sequence | binding signal [1] | binding signal [2] | binding signal [3] | binding signal [4] | binding signal [5] | binding signal [6] | binding signal [7] | binding signal [8] | binding signal [9] |
| --- | --- | --- | --- | --- | --- | --- | --- | --- | --- |
| TTTTGC | 1.51 fold enrichment (6-mer frequency, TF over GST control) | 1.39 fold enrichment (6-mer frequency, TF over GST control) | 1.38 fold enrichment (6-mer frequency, TF over GST control) | 1.26 fold enrichment (6-mer frequency, TF over GST control) | 1.42 fold enrichment (6-mer frequency, TF over GST control) | 1.28 fold enrichment (6-mer frequency, TF over GST control) | 1.43 fold enrichment (6-mer frequency, TF over GST control) | 1.45 fold enrichment (6-mer frequency, TF over GST control) | 1.42 fold enrichment (6-mer frequency, TF over GST control) |
| ACCGAC | 1.41 fold enrichment (6-mer frequency, TF over GST control) | 1.29 fold enrichment (6-mer frequency, TF over GST control) | 1.29 fold enrichment (6-mer frequency, TF over GST control) | 1.29 fold enrichment (6-mer frequency, TF over GST control) | 1.3 fold enrichment (6-mer frequency, TF over GST control) | 1.23 fold enrichment (6-mer frequency, TF over GST control) | 1.4 fold enrichment (6-mer frequency, TF over GST control) | 1.34 fold enrichment (6-mer frequency, TF over GST control) | 1.35 fold enrichment (6-mer frequency, TF over GST control) |
| GTTAAC | 1.04 fold enrichment (6-mer frequency, TF over GST control) | 1.22 fold enrichment (6-mer frequency, TF over GST control) | 1.13 fold enrichment (6-mer frequency, TF over GST control) | 1.15 fold enrichment (6-mer frequency, TF over GST control) | 1.14 fold enrichment (6-mer frequency, TF over GST control) | 1.11 fold enrichment (6-mer frequency, TF over GST control) | 1.15 fold enrichment (6-mer frequency, TF over GST control) | 1.12 fold enrichment (6-mer frequency, TF over GST control) | 1.23 fold enrichment (6-mer frequency, TF over GST control) |
| CTATTC | 1.33 fold enrichment (6-mer frequency, TF over GST control) | 1.34 fold enrichment (6-mer frequency, TF over GST control) | 1.34 fold enrichment (6-mer frequency, TF over GST control) | 1.35 fold enrichment (6-mer frequency, TF over GST control) | 1.42 fold enrichment (6-mer frequency, TF over GST control) | 1.42 fold enrichment (6-mer frequency, TF over GST control) | 1.29 fold enrichment (6-mer frequency, TF over GST control) | 1.23 fold enrichment (6-mer frequency, TF over GST control) | 1.13 fold enrichment (6-mer frequency, TF over GST control) |
| AACACT | 1.27 fold enrichment (6-mer frequency, TF over GST control) | 1.38 fold enrichment (6-mer frequency, TF over GST control) | 1.32 fold enrichment (6-mer frequency, TF over GST control) | 1.31 fold enrichment (6-mer frequency, TF over GST control) | 1.32 fold enrichment (6-mer frequency, TF over GST control) | 1.35 fold enrichment (6-mer frequency, TF over GST control) | 1.36 fold enrichment (6-mer frequency, TF over GST control) | 1.31 fold enrichment (6-mer frequency, TF over GST control) | 1.23 fold enrichment (6-mer frequency, TF over GST control) |
| TTACCT | 1.12 fold enrichment (6-mer frequency, TF over GST control) | 1.19 fold enrichment (6-mer frequency, TF over GST control) | 1.32 fold enrichment (6-mer frequency, TF over GST control) | 1.17 fold enrichment (6-mer frequency, TF over GST control) | 1.19 fold enrichment (6-mer frequency, TF over GST control) | 1.31 fold enrichment (6-mer frequency, TF over GST control) | 1.19 fold enrichment (6-mer frequency, TF over GST control) | 1.4 fold enrichment (6-mer frequency, TF over GST control) | 1.22 fold enrichment (6-mer frequency, TF over GST control) |
| TGAACT | 1.27 fold enrichment (6-mer frequency, TF over GST control) | 1.19 fold enrichment (6-mer frequency, TF over GST control) | 1.33 fold enrichment (6-mer frequency, TF over GST control) | 1.32 fold enrichment (6-mer frequency, TF over GST control) | 1.2 fold enrichment (6-mer frequency, TF over GST control) | 1.34 fold enrichment (6-mer frequency, TF over GST control) | 1.17 fold enrichment (6-mer frequency, TF over GST control) | 1.25 fold enrichment (6-mer frequency, TF over GST control) | 1.19 fold enrichment (6-mer frequency, TF over GST control) |
| TTCCAT | 1.38 fold enrichment (6-mer frequency, TF over GST control) | 1.29 fold enrichment (6-mer frequency, TF over GST control) | 1.22 fold enrichment (6-mer frequency, TF over GST control) | 1.25 fold enrichment (6-mer frequency, TF over GST control) | 1.33 fold enrichment (6-mer frequency, TF over GST control) | 1.28 fold enrichment (6-mer frequency, TF over GST control) | 1.34 fold enrichment (6-mer frequency, TF over GST control) | 1.32 fold enrichment (6-mer frequency, TF over GST control) | 1.28 fold enrichment (6-mer frequency, TF over GST control) |

Reference: paper PMC7862700, “An all-to-all approach to the identification of sequence-specific readers for epigenetic DNA modifications on cytosine”
